Molecular target: Solute carrier family 2, facilitated glucose transporter member 1 (Homo sapiens) (UniProt P11166)
Assay: ST_JUDE_LEISH: Cytotoxicity at 2uM final concentration against transgenic Leishmania Mexicana promastigotes LmGLUT1 that are glucose transport deficient and complemented with the human glucose transporter GLUT1. Activity is measured by DNA content using SYBR green in vitro
Format: functional

Chain of Solute carrier family 2, facilitated glucose transporter member 1 (Homo sapiens) (P11166 whole entry): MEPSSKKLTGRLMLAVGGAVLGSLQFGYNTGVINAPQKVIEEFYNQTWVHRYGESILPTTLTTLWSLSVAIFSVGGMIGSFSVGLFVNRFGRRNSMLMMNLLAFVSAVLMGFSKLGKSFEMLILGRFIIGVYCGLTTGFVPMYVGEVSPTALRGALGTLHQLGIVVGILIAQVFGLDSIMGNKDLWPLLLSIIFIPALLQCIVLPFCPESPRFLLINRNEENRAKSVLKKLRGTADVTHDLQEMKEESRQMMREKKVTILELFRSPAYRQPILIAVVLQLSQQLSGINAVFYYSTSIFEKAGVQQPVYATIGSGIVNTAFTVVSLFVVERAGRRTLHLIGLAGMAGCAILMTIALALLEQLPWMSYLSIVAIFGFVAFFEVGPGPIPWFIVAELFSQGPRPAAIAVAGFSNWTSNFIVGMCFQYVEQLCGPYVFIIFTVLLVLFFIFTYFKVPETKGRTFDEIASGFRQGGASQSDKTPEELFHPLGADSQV

SMILES	inhibition [%]
COc1cc(NC(=O)NC(CCN2CCC3(CCc4ccccc43)CC2)c2ccc(Cl)c(Cl)c2)cc(OC)c1OC (stereo not given)	0.41
Cn1cnc(CCNC(=O)c2cccc(-c3csc(-c4nc5ccccc5[nH]4)c3)c2)c1	-1.62
CC[C@H]1CN2CCc3c([nH]c4ccccc34)[C@@H]2C[C@@H]1CC1c2cc(OC)c(OC)cc2CCN1C (stereo not given in full)	9.81
Cc1cc(OCCCN2CCC(NS(=O)(=O)c3cccc(Br)c3)C2)c2ccccc2n1 (stereo not given)	0.6
CC(=O)Nc1nc(C(=O)Nc2cccc(-c3cccc(-c4nc5ccccc5[nH]4)c3)c2)cs1	12
N=C(N)NN=CC(=O)Nc1ccc(Cl)cc1	7.68
CN1CCN(c2nc(NCCNc3ccc([N+](=O)[O-])cc3)c3ccccc3n2)CC1	0.92
CCCCCCNCc1c(O)ccc2c(CNCCCCCC)c(O)ccc12	-0.62
Cc1cccc2nc(-c3ccc(-c4ccc(CN5CCCC5CN)cc4)cc3)[nH]c12 (stereo not given)	6.95
OC(c1ccccc1)C1CN(Cc2ccccc2)CCC1(O)c1ccccc1 (stereo not given)	8.06
O=c1cc(NCCCNCc2cc3ccccc3s2)[nH]c2ccccc12	4.89
Cc1nc2nc(N)nc(N)c2c(C)c1Cc1ccc(C#N)cc1	0.34
CCN(CC)CCN(Cc1ccc(-c2ccc(C(F)(F)F)cc2)cc1)C(=O)Cn1c(CCc2ccc(F)c(F)c2)cc(=O)c2ccccc21	7.8
Cc1cccc2nc(-c3cccc(-c4cccc(NC(=O)CN5CCN(C)CC5)c4)c3)[nH]c12	8.23
Cc1ccc(O)c(-c2cc(C(=O)Nc3ccc(S(=O)(=O)N4CCCCCC4)cc3)[nH]n2)c1	-2.76
O=C(Nc1ccc(F)c(Cl)c1)c1cc([N+](=O)[O-])cc2cn[nH]c12	-0.64
Clc1ccc2c(NCc3ccc4c(c3)OCO4)ccnc2c1	6
Nc1ccnc(N2CCC(CCOc3cc(C(F)(F)F)nc4c(C(F)(F)F)cccc34)CC2)c1	25.6
COc1ccc(Cn2c(N3CCN(S(=O)(=O)c4ccc(OC)cc4)CC3)nc3c2c(=O)n(CC2CC2)c(=O)n3CC2CC2)cc1	0.89
O=C(Nc1ccc(Br)c(C(F)(F)F)c1)c1cccc([N+](=O)[O-])c1	3.35

SMILES	inhibition [%]
CCOc1cc(NC(=O)Nc2ccnc3ccccc23)cc(OC)c1	12.6
Brc1ccc(C=NNc2nc3ccccc3[nH]2)cc1	6.61
O=C(Nc1cccc(CN2CCCN(Cc3ccc(O)cc3)CC2)c1)c1cccc(F)c1	10.8
COc1ccc(CNC(=O)NC2CCN(c3ccnc(Nc4ccc(OC)cc4)n3)C2)cc1 (stereo not given)	1.61
Cc1sc2nc(CSc3ccccc3)nc(N3CCN(CC(=O)NC4CC4)CC3)c2c1C	-0.96
NC1=NC(c2ccccc2)(c2ccccn2)C(=O)N1CCCc1ccccc1 (stereo not given)	6.44
COc1ccccc1CCC(C)(C)NC(=O)CC(CCc1ccccc1)Nc1ccc(C#N)c2ccccc12 (stereo not given)	-0.97
c1cc(CN2CCC(CCN3CCCCC3)CC2)cc(-c2csc(-c3nc4ccccc4[nH]3)c2)c1	7.93
Oc1ccc2ccccc2c1C=NNc1nc(=Nc2ccccc2)[nH]c(=Nc2ccccc2)[nH]1	3.37
O=C(Nc1cccc(C(F)(F)F)c1)N1CCOC(CCN2CCC3(CCc4ccccc43)CC2)(c2ccc(Cl)c(Cl)c2)C1 (stereo not given)	5.08
Cn1cncc1C(=O)Nc1cccc(-c2ccc(-c3nc4ccccc4[nH]3)s2)c1	3.45
COc1cc(OC)nc(C(Sc2ccc(NC(=O)c3cccs3)cc2)c2ccccc2)n1 (stereo not given)	6.79
O=C(Nc1ccccc1O)c1ccc(Oc2cccc(C(=O)Nc3ccccc3O)c2)cc1	3.99
CCCCCCN1CCCN(Cc2ccc(C(=O)Nc3ccc(Cl)cc3)cc2)CC1	12.3
CC(C)CCN1CCCN(Cc2ccc(C(=O)Nc3ccc(F)c(F)c3)cc2)CC1	4.12
COc1ccc(CNCc2cccc(-c3cccc(-c4nc5cccc(C)c5[nH]4)c3)c2)cc1	9.14
O=C(OCc1ccccc1)N1CCc2c([nH]c3ccccc23)C1CCC(F)(F)F (stereo not given)	3.72
CCOc1cc(C(C)C)ccc1N1CCN(CCCCNC(=O)c2ccc(NC(=O)c3ccc(Cl)cc3)cc2)CC1	4.38
Cc1ccc(NC(=O)c2ccc(Cl)c(Cl)c2)cc1-c1ccc(C(=O)Nc2ccncc2)cc1	-0.14
COc1cc2nc(N3CCC(C(N)=O)CC3)nc(NCc3ccccc3)c2cc1OC	3.29

Molecular target: Hexose transporter 1 (Plasmodium falciparum) (UniProt O97467)
Assay: ST_JUDE_LEISH: Cytotoxicity at 2uM final concentration against transgenic Leishmania Mexicana promastigotes LmPfHT that are glucose transport deficient and complemented with the Plasmodium falciparum hexose transporter. Activity is measured by DNA content using SYBR green in vitro
Format: functional

SMILES	inhibition [%]
COc1cc(NC(=O)NC(CCN2CCC3(CCc4ccccc43)CC2)c2ccc(Cl)c(Cl)c2)cc(OC)c1OC (stereo not given)	0.09
Cn1cnc(CCNC(=O)c2cccc(-c3csc(-c4nc5ccccc5[nH]4)c3)c2)c1	-0.39
CC[C@H]1CN2CCc3c([nH]c4ccccc34)[C@@H]2C[C@@H]1CC1c2cc(OC)c(OC)cc2CCN1C (stereo not given in full)	10
Cc1cc(OCCCN2CCC(NS(=O)(=O)c3cccc(Br)c3)C2)c2ccccc2n1 (stereo not given)	1.51
CC(=O)Nc1nc(C(=O)Nc2cccc(-c3cccc(-c4nc5ccccc5[nH]4)c3)c2)cs1	15.6
N=C(N)NN=CC(=O)Nc1ccc(Cl)cc1	11.3
CN1CCN(c2nc(NCCNc3ccc([N+](=O)[O-])cc3)c3ccccc3n2)CC1	0.91
CCCCCCNCc1c(O)ccc2c(CNCCCCCC)c(O)ccc12	-0.78
Cc1cccc2nc(-c3ccc(-c4ccc(CN5CCCC5CN)cc4)cc3)[nH]c12 (stereo not given)	6.96
OC(c1ccccc1)C1CN(Cc2ccccc2)CCC1(O)c1ccccc1 (stereo not given)	7.93
O=c1cc(NCCCNCc2cc3ccccc3s2)[nH]c2ccccc12	6.01
Cc1nc2nc(N)nc(N)c2c(C)c1Cc1ccc(C#N)cc1	4.37
CCN(CC)CCN(Cc1ccc(-c2ccc(C(F)(F)F)cc2)cc1)C(=O)Cn1c(CCc2ccc(F)c(F)c2)cc(=O)c2ccccc21	7.35
Cc1cccc2nc(-c3cccc(-c4cccc(NC(=O)CN5CCN(C)CC5)c4)c3)[nH]c12	7.52
Cc1ccc(O)c(-c2cc(C(=O)Nc3ccc(S(=O)(=O)N4CCCCCC4)cc3)[nH]n2)c1	-1.17
O=C(Nc1ccc(F)c(Cl)c1)c1cc([N+](=O)[O-])cc2cn[nH]c12	-0.66
Clc1ccc2c(NCc3ccc4c(c3)OCO4)ccnc2c1	8.03
Nc1ccnc(N2CCC(CCOc3cc(C(F)(F)F)nc4c(C(F)(F)F)cccc34)CC2)c1	43.4
COc1ccc(Cn2c(N3CCN(S(=O)(=O)c4ccc(OC)cc4)CC3)nc3c2c(=O)n(CC2CC2)c(=O)n3CC2CC2)cc1	-0.86
O=C(Nc1ccc(Br)c(C(F)(F)F)c1)c1cccc([N+](=O)[O-])c1	2.2

SMILES	inhibition [%]
CCOc1cc(NC(=O)Nc2ccnc3ccccc23)cc(OC)c1	10.5
Brc1ccc(C=NNc2nc3ccccc3[nH]2)cc1	4.26
O=C(Nc1cccc(CN2CCCN(Cc3ccc(O)cc3)CC2)c1)c1cccc(F)c1	10.4
COc1ccc(CNC(=O)NC2CCN(c3ccnc(Nc4ccc(OC)cc4)n3)C2)cc1 (stereo not given)	1.7
Cc1sc2nc(CSc3ccccc3)nc(N3CCN(CC(=O)NC4CC4)CC3)c2c1C	-2.01
NC1=NC(c2ccccc2)(c2ccccn2)C(=O)N1CCCc1ccccc1 (stereo not given)	2.19
COc1ccccc1CCC(C)(C)NC(=O)CC(CCc1ccccc1)Nc1ccc(C#N)c2ccccc12 (stereo not given)	-0.79
c1cc(CN2CCC(CCN3CCCCC3)CC2)cc(-c2csc(-c3nc4ccccc4[nH]3)c2)c1	8.75
Oc1ccc2ccccc2c1C=NNc1nc(=Nc2ccccc2)[nH]c(=Nc2ccccc2)[nH]1	3.44
O=C(Nc1cccc(C(F)(F)F)c1)N1CCOC(CCN2CCC3(CCc4ccccc43)CC2)(c2ccc(Cl)c(Cl)c2)C1 (stereo not given)	4.51
Cn1cncc1C(=O)Nc1cccc(-c2ccc(-c3nc4ccccc4[nH]3)s2)c1	2.88
COc1cc(OC)nc(C(Sc2ccc(NC(=O)c3cccs3)cc2)c2ccccc2)n1 (stereo not given)	4.81
O=C(Nc1ccccc1O)c1ccc(Oc2cccc(C(=O)Nc3ccccc3O)c2)cc1	4.01
CCCCCCN1CCCN(Cc2ccc(C(=O)Nc3ccc(Cl)cc3)cc2)CC1	13.8
CC(C)CCN1CCCN(Cc2ccc(C(=O)Nc3ccc(F)c(F)c3)cc2)CC1	4.65
COc1ccc(CNCc2cccc(-c3cccc(-c4nc5cccc(C)c5[nH]4)c3)c2)cc1	8.38
O=C(OCc1ccccc1)N1CCc2c([nH]c3ccccc23)C1CCC(F)(F)F (stereo not given)	2.6
CCOc1cc(C(C)C)ccc1N1CCN(CCCCNC(=O)c2ccc(NC(=O)c3ccc(Cl)cc3)cc2)CC1	2.39
Cc1ccc(NC(=O)c2ccc(Cl)c(Cl)c2)cc1-c1ccc(C(=O)Nc2ccncc2)cc1	0.86
COc1cc2nc(N3CCC(C(N)=O)CC3)nc(NCc3ccccc3)c2cc1OC	1.29
